Tests used:
Test in all cases: DAPPL (digital affinity profiling via proximity ligation, sequencing); 10 mM Tris-HCl pH 7.5, 50 mM NaCl, 1 mM DTT, 4% glycerol, room temperature, 30 min; GST-TFs on glutathione beads, 16-mer random dsDNA library, 0.1% formaldehyde crosslink after washing; high values mean tight binding
[1] = target: T1, FEV (Homo sapiens, UniProt Q99581 1-238); details: protein: recombinant; tags: N-terminal GST; dsDNA, one strand shown
T1 sequence: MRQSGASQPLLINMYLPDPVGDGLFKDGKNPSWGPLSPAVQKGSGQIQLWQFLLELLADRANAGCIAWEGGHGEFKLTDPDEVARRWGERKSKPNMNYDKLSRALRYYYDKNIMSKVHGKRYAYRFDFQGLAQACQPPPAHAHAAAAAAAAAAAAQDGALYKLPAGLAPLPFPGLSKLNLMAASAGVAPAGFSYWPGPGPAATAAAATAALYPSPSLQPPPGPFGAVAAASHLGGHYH
Summary of the method: (§1)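 In yeast, human transcription factors were expressed with a GST fusion, then pulled down on glutathione beads and given DNA barcodes. Pooled with a tag-only sample, they were exposed to 200 nmole of a 16-mer random double-stranded DNA library (Tris/NaCl/DTT/glycerol buffer, room temperature, 30 min), washed, crosslinked with 0.1% formaldehyde, proximity-ligated using BsaI/T4 ligase for 1 h at 37 °C, PCR-amplified and read on an Illumina NextSeq500. Each hexamer's frequency of reads for a factor, divided by the matching frequency for the tag-only sample, gives the binding signal.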

[2] = target: ETV5 (Homo sapiens, UniProt P41161 1-510); details: protein: recombinant; tags: N-terminal GST; dsDNA, one strand shown
ETV5, sequence (P41161 whole entry): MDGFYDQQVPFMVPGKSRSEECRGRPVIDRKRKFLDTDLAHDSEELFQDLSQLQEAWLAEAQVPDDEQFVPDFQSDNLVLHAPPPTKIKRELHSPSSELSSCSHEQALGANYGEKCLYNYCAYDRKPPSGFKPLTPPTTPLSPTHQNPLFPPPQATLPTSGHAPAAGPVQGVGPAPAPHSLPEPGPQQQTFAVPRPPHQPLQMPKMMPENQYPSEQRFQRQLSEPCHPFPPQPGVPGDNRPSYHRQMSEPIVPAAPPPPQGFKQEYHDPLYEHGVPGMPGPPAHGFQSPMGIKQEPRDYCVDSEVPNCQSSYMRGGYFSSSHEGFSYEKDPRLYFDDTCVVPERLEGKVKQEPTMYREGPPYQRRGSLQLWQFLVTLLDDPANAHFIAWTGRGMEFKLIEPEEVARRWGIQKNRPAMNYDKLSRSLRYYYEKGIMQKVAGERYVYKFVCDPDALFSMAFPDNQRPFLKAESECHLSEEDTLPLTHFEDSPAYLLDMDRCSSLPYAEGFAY
Summary of the method: as §1

[3] = target: HSF1 (Homo sapiens, UniProt Q00613 1-529); details: protein: recombinant; tags: N-terminal GST; chain copies: 3; dsDNA, one strand shown
HSF1, sequence (Q00613 whole entry): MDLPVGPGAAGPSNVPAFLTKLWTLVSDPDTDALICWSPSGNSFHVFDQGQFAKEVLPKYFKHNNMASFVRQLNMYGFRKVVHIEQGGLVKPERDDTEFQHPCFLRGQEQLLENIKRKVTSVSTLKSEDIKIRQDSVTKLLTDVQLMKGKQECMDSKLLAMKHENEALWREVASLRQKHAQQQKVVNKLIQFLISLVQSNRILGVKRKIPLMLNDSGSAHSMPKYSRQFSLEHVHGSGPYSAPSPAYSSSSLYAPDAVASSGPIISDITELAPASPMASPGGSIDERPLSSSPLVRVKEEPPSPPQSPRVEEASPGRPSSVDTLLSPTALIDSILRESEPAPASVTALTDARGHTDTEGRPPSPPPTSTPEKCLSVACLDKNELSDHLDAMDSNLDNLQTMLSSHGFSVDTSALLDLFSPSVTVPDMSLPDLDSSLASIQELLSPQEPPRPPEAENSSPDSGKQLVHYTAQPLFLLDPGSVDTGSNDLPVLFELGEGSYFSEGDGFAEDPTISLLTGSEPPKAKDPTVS
Summary of the method: as §1

[4] = target: T2, SPIC (Homo sapiens, UniProt Q8N5J4 1-248); details: protein: recombinant; tags: N-terminal GST; dsDNA, one strand shown
T2 sequence: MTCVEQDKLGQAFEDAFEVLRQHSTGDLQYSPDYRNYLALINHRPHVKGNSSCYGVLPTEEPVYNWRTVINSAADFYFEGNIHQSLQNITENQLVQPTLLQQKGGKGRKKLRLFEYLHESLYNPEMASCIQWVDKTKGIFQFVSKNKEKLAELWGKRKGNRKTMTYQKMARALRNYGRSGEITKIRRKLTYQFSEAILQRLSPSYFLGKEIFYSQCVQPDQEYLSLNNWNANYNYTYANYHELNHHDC
Summary of the method: as §1

[5] = target: ELF4 (Homo sapiens, UniProt Q99607 1-663); details: protein: recombinant; tags: N-terminal GST; dsDNA, one strand shown
ELF4, sequence (Q99607 whole entry): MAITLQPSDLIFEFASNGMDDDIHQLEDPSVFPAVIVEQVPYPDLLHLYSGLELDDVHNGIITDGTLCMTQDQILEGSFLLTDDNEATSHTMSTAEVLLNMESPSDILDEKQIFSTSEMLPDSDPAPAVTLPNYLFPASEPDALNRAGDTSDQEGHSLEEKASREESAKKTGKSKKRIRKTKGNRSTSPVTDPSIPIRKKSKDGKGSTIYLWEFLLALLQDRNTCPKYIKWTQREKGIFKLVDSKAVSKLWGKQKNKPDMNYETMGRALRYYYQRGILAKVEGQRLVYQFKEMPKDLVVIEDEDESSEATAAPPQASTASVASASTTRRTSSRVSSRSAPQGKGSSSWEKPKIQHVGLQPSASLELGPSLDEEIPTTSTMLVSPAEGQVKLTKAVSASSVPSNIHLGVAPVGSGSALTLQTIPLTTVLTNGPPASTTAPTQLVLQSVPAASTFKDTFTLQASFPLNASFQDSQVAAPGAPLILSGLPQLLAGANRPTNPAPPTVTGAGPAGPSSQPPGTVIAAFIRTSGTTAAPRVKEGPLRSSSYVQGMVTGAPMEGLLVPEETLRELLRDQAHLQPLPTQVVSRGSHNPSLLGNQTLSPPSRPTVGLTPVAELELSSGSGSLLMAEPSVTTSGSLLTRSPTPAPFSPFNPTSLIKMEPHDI
Summary of the method: as §1

[6] = target: T3, ELK4 (Homo sapiens, UniProt P28324-2 1-405); details: protein: recombinant; tags: N-terminal GST; dsDNA, one strand shown
T3 sequence: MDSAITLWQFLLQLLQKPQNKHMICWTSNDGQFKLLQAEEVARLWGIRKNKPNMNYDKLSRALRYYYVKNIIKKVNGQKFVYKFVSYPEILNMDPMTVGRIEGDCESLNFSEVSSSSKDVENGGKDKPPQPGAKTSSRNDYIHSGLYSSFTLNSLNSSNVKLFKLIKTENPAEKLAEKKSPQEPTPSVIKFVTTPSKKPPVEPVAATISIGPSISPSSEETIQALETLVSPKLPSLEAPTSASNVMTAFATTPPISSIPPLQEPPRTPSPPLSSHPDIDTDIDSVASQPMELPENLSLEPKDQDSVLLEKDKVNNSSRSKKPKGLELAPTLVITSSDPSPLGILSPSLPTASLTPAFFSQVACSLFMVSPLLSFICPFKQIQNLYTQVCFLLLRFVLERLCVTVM
Summary of the method: as §1

[7] = target: T4, ETV2 (Homo sapiens, UniProt O00321 1-342); details: protein: recombinant; tags: N-terminal GST; dsDNA, one strand shown
T4 sequence: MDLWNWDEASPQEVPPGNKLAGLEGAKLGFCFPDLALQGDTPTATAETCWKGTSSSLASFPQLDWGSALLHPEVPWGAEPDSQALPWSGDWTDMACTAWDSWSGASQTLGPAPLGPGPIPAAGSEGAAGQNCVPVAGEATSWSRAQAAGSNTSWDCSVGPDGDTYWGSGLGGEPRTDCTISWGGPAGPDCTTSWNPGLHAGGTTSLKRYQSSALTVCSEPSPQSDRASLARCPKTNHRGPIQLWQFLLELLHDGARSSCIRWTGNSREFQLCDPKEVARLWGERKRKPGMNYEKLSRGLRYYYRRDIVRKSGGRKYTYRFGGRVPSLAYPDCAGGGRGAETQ
Summary of the method: as §1

[8] = target: T5, ELF3 (Homo sapiens, UniProt P78545 1-371); details: protein: recombinant; tags: N-terminal GST; dsDNA, one strand shown
T5 sequence: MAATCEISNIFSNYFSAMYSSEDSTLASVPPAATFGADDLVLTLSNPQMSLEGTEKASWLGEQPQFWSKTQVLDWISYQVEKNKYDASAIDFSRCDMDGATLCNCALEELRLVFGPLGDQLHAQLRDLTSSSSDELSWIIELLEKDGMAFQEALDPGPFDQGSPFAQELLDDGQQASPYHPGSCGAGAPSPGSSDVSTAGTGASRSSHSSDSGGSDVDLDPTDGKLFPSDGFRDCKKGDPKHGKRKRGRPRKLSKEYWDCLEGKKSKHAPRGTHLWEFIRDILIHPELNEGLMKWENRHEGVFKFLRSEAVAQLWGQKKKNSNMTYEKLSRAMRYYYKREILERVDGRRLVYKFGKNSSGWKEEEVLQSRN
Summary of the method: as §1

[9] = target: CRX (Homo sapiens, UniProt O43186 1-299); details: protein: recombinant; tags: N-terminal GST; dsDNA, one strand shown
CRX, sequence (O43186 whole entry): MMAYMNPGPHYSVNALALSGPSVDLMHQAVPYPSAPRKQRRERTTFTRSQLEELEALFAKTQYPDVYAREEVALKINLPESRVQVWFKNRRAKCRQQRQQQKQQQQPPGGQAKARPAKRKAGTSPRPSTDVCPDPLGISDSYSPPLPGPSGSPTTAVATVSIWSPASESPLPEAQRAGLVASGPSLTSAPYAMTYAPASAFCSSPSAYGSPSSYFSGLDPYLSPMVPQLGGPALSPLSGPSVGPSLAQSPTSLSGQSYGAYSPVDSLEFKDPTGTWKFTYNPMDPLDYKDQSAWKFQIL
Summary of the method: as §1

[10] = target: ETV1 (Homo sapiens, UniProt P50549 1-477); details: protein: recombinant; tags: N-terminal GST; dsDNA, one strand shown
ETV1, sequence (P50549 whole entry): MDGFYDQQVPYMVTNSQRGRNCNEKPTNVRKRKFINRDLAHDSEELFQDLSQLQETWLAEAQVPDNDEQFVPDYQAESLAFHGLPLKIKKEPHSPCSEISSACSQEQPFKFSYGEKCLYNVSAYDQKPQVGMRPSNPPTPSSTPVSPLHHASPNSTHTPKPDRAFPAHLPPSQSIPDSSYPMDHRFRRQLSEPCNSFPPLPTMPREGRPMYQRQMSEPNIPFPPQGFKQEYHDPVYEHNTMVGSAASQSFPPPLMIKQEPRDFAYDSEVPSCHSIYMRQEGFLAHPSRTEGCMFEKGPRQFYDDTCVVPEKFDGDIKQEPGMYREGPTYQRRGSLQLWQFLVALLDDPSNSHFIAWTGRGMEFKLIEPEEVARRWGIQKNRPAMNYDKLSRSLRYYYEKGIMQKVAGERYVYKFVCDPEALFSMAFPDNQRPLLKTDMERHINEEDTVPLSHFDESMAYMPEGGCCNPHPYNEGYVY
Summary of the method: as §1

[11] = target: T6, ERF (Homo sapiens, UniProt P50548 1-548); details: protein: recombinant; tags: N-terminal GST; dsDNA, one strand shown
T6 sequence: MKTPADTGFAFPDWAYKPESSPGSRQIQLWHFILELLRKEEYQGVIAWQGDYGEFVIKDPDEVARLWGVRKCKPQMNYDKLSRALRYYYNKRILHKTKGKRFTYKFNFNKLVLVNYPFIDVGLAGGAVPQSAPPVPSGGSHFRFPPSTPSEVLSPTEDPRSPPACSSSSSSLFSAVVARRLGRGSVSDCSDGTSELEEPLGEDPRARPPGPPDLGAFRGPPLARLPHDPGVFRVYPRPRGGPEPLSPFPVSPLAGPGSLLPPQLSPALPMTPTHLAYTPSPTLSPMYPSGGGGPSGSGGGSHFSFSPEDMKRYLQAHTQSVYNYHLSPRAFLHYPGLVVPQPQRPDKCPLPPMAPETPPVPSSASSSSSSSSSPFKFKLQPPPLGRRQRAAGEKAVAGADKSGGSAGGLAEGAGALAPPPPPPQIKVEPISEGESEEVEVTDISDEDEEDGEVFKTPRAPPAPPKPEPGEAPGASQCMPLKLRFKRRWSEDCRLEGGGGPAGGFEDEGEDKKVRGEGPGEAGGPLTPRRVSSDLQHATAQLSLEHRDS
Summary of the method: as §1

[12] = target: T7, ETV3L (Homo sapiens, UniProt Q6ZN32 1-361); details: protein: recombinant; tags: N-terminal GST; dsDNA, one strand shown
T7 sequence: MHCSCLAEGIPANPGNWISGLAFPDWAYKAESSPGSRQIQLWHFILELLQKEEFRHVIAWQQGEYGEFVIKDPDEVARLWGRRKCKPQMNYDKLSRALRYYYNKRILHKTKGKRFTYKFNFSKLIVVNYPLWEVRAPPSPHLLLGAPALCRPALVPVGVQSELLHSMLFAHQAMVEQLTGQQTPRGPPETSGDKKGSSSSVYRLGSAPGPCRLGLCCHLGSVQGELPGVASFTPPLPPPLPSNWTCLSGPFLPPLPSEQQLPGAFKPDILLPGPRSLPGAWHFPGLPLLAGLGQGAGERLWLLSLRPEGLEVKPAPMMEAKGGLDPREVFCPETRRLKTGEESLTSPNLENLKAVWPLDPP
Summary of the method: as §1

[13] = target: T8, ETS2 (Homo sapiens, UniProt P15036 1-469); details: protein: recombinant; tags: N-terminal GST; dsDNA, one strand shown
T8 sequence: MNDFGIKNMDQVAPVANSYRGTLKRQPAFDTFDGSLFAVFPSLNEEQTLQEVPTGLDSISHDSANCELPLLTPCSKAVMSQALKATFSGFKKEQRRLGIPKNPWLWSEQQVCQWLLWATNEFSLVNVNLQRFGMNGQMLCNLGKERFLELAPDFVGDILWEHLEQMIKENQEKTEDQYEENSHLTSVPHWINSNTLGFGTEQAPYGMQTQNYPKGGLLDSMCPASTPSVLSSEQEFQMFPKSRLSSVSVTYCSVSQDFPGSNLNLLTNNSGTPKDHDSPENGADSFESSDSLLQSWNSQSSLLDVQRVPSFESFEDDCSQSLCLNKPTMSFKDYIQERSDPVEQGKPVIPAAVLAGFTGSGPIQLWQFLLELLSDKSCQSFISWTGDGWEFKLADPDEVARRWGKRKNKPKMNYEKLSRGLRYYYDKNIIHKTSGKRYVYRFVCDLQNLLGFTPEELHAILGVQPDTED
Summary of the method: as §1

[14] = target: T9, SPDEF (Homo sapiens, UniProt O95238 1-335); details: protein: recombinant; tags: N-terminal GST; dsDNA, one strand shown
T9 sequence: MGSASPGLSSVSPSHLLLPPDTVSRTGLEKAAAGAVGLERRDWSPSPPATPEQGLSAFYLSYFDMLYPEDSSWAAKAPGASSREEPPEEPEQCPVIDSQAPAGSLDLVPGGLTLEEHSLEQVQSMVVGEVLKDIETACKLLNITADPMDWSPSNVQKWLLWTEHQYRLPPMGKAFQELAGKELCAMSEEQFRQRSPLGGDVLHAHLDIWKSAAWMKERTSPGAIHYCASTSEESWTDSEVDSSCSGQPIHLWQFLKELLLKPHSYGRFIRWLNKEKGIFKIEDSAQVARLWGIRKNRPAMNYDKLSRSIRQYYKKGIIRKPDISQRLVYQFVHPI
Summary of the method: as §1

[15] = target: T10, ETV7 (Homo sapiens, UniProt Q9Y603 1-341); details: protein: recombinant; tags: N-terminal GST; dsDNA, one strand shown
T10 sequence: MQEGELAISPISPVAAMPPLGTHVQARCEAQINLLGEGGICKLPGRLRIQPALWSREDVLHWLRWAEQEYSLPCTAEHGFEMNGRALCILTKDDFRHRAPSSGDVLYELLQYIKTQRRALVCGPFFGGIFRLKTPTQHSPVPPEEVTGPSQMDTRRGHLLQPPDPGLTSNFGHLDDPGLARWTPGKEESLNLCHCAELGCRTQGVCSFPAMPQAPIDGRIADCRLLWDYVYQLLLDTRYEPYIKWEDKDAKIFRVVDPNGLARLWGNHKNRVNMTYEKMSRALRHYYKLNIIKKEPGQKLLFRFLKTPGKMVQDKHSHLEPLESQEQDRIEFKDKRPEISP
Summary of the method: as §1

[16] = target: T11, ELF5 (Homo sapiens, UniProt Q9UKW6-2 1-255); details: protein: recombinant; tags: N-terminal GST; dsDNA, one strand shown
T11 sequence: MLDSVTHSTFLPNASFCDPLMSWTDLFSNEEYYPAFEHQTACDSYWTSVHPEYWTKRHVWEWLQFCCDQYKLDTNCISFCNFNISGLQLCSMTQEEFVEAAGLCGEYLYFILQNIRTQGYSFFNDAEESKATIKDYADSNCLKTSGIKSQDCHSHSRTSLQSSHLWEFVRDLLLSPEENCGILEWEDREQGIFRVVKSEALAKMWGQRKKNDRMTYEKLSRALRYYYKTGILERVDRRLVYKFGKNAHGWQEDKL
Summary of the method: as §1

[17] = target: T12, ETV3 (Homo sapiens, UniProt P41162-2 1-143); details: protein: recombinant; tags: N-terminal GST; dsDNA, one strand shown
T12 sequence: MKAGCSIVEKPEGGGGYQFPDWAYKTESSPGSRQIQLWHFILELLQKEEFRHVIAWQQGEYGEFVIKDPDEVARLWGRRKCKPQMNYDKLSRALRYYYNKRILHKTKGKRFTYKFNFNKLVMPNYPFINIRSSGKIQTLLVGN
Summary of the method: as §1

[18] = target: ETV6 (Homo sapiens, UniProt P41212 1-452); details: protein: recombinant; tags: N-terminal GST; dsDNA, one strand shown
ETV6, sequence (P41212 whole entry): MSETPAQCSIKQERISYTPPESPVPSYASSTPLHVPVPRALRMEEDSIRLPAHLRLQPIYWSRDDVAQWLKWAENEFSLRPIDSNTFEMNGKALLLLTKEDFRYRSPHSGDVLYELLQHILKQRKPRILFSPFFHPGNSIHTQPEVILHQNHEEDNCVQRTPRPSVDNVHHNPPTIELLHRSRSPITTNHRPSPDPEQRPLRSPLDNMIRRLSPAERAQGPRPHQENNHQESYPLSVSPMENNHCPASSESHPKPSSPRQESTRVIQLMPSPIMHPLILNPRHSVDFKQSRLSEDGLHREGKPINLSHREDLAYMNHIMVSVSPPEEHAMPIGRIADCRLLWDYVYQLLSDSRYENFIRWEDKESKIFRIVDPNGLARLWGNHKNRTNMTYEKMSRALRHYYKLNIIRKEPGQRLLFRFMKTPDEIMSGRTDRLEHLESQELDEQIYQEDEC
Summary of the method: as §1

## ATGGTT
[1]
  binding signal: 1.34 fold enrichment (6-mer frequency, TF over GST control)
[2]
  binding signal: 1.31 fold enrichment (6-mer frequency, TF over GST control)
[3]
  binding signal: 1.25 fold enrichment (6-mer frequency, TF over GST control)
[4]
  binding signal: 1.33 fold enrichment (6-mer frequency, TF over GST control)
[5]
  binding signal: 1.32 fold enrichment (6-mer frequency, TF over GST control)
[6]
  binding signal: 1.42 fold enrichment (6-mer frequency, TF over GST control)
[7]
  binding signal: 1.24 fold enrichment (6-mer frequency, TF over GST control)
[8]
  binding signal: 1.38 fold enrichment (6-mer frequency, TF over GST control)
[9]
  binding signal: 1.17 fold enrichment (6-mer frequency, TF over GST control)
[10]
  binding signal: 1.42 fold enrichment (6-mer frequency, TF over GST control)
[11]
  binding signal: 1.27 fold enrichment (6-mer frequency, TF over GST control)
[12]
  binding signal: 1.36 fold enrichment (6-mer frequency, TF over GST control)
[13]
  binding signal: 1.36 fold enrichment (6-mer frequency, TF over GST control)
[14]
  binding signal: 1.18 fold enrichment (6-mer frequency, TF over GST control)
[15]
  binding signal: 1.27 fold enrichment (6-mer frequency, TF over GST control)
[16]
  binding signal: 1.27 fold enrichment (6-mer frequency, TF over GST control)
[17]
  binding signal: 1.34 fold enrichment (6-mer frequency, TF over GST control)
[18]
  binding signal: 1.3 fold enrichment (6-mer frequency, TF over GST control)

From article PMC7862700, “An all-to-all approach to the identification of sequence-specific readers for epigenetic DNA modifications on cytosine”
